The results in this text go back to PubChem BioAssay AID602350 (Broad Institute, 2012).

Each structure is given as a SMILES string. Measured potencies and affinities stand elsewhere. The source made the active and inactive calls.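 How the source made its calls: active means absorbance falls by 30% or more versus neutral controls, with a potency fitted within twice the top valid dose; inconclusive means no clear call, values can overlap the other calls; inactive means change opposite to expected direction, plus the rest.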

This assay deals with Protein disulfide-isomerase (Homo sapiens) (UniProt P07237). In words: PDI inhibitors, insulin aggregation turbidity, dose response, biochemical, absorbance, cherry-picked samples (AID 602350).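 Further: 0% = neutral controls and -100% = rutin hydrate positive control wells.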 Particulars: recombinant PDI insulin aggregation, absorbance 650 nm, 90 min; series mostly up to 19.5 µM; activity change, negative = inhibition: at the top concentration.
Protein disulfide-isomerase (Homo sapiens), sequence (P07237 whole entry, looked up): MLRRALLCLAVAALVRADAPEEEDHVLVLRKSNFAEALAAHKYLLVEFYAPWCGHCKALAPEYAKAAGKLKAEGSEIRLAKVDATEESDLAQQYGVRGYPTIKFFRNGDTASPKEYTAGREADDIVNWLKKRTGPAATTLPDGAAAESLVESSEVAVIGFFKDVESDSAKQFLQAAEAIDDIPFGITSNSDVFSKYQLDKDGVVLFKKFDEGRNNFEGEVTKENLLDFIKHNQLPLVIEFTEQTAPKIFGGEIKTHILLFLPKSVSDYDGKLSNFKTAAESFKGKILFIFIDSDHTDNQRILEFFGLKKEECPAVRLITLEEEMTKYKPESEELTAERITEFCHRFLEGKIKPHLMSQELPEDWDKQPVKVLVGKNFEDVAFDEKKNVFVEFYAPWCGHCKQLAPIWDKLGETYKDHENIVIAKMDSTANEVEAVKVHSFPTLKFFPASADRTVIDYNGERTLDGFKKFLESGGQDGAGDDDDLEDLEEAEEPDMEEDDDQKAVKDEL
Turning to `CCOC(=O)c1c(CN2CCN(C)CC2)n(-c2ccccc2)c2cc(Br)c(O)cc12`, the “activity change, negative = inhibition” value was -11.8% (inactive).

In the case of `CC(C)c1ccc(/C=N/NC(=O)c2ccc(-n3cnnn3)cc2)cc1`, the “activity change, negative = inhibition” value is 12.5% (inactive).

For the compound `S=C(NCCc1ccccc1)Nc1ccccn1`, the “activity change, negative = inhibition” value is 12.8% (inactive).

In the case of `CCOC(=O)Oc1c(OC)cc(C(=O)O[C@@H]2C[C@@H]3CN4CCc5c([nH]c6cc(OC)ccc56)[C@H]4C[C@@H]3[C@H](C(=O)OC)[C@H]2OC)cc1OC`, the “activity change, negative = inhibition” value is 6.28% (inactive).

In the case of `CCOC(=O)C1(CCOc2ccccc2)CCN(Cc2ccccc2O)CC1`, the “activity change, negative = inhibition” value is 7.15% (inactive).

With `Cc1cc(Cl)ccc1OCc1n[nH]c(=S)n1C1CCCCC1`, the “activity change, negative = inhibition” value was 12.3% (inactive).

In the case of `CCN(CC)C(=O)CSc1nnc([C@H](Cc2c[nH]c3ccccc23)NC(=O)OC(C)(C)C)o1`, the “activity change, negative = inhibition” value is -12.5% (inactive).

Turning to `O=C(Nc1nccs1)c1ccc(-c2ccccc2[N+](=O)[O-])o1`, the “activity change, negative = inhibition” value is 15.1% (inactive).

As to `CCOC(=O)c1oc2cccc(O)c2c1CN(Cc1ccccc1)C(C)=O`, the “activity change, negative = inhibition” value is 9.38% (inactive).

For the compound `OCCC1CN(Cc2cccn2-c2ccccn2)CCN1C1CCCCC1` (centres undefined), the “activity change, negative = inhibition” value is 7.6% (inactive).

`CCCCC1CCC(c2nc(-c3ccccn3)no2)CC1` (centres undefined): the “activity change, negative = inhibition” value is 0.964% (inactive).

Consider `CCN(CC(=O)Nc1ccc2c(c1)OCCO2)C(=O)CC1CCCC1`, for which the “activity change, negative = inhibition” value was 0.091% (inactive).

In the case of `Cc1cccc(C(=O)OCC(=O)N2CCCCCC2)c1O`, the “activity change, negative = inhibition” value is 2.35% (inactive).

`O=C(Nc1oc2ccccc2c(=O)c1-c1ccc(Cl)cc1)c1ccco1`: the “activity change, negative = inhibition” value was 16.3% (inactive).

For the compound `CN(C)c1ccc(C2(O)C(=O)c3ccccc3C2=O)cc1`, the “activity change, negative = inhibition” value was 0.244% (inactive).

As for `CC(C)Cn1c(N)c(C(=O)COC(=O)c2ccc(O)cc2)c(=O)n(C)c1=O`, the “activity change, negative = inhibition” value was -12% (inactive).

`COc1cc2c(cc1OC)C1C(C(=O)Nc3ccccc3N3CCN(C)CC3)c3ccccc3C(=O)N1CC2` (centres undefined): the “activity change, negative = inhibition” value is -4.54% (inactive).

Take `O=C(O)CCc1ccc(-c2cccs2)n1NC(=O)c1ccco1`: the “activity change, negative = inhibition” value was -0.245% (inactive).

As for `CCC1Nc2ncnc(N3CCCCC3)c2N(Cc2ccc(C)cc2)C1=O` (centres undefined), the “activity change, negative = inhibition” value was -9.18% (inactive).

On to `CC1(C(=O)Nc2ccc3c(c2)OCCO3)CCN1C(=O)C1(c2ccc(Cl)cc2)CC1` (centres undefined), for which the “activity change, negative = inhibition” value is -20.4% (inactive).

Take `CCOc1ccc(/C=N/OC(C)C(=O)NCc2ccc3c(c2)OCO3)cc1` (centres undefined): the “activity change, negative = inhibition” value was -4.34% (inactive).

Consider `O=C(/C=C/c1ccc(N2CCCCC2)c([N+](=O)[O-])c1)c1ccc(O)cc1`, for which the “activity change, negative = inhibition” value was -1.08% (inactive).

As for `N#Cc1c(NCCCO)nc(-c2ccco2)c2c1CCCC2`, the “activity change, negative = inhibition” value was -3.41% (inactive).

For the compound `COc1c(Br)cc(C(N)=O)cc1OCc1ccccc1`, the “activity change, negative = inhibition” value is 23% (inactive).

On to `CNC[C@@H]1Oc2c(NS(C)(=O)=O)cccc2C(=O)N([C@@H](C)CO)C[C@H]1C`, for which the “activity change, negative = inhibition” value is -11.5% (inactive).

With `CNc1ncnc2c1ncn2[C@H]1CN(Cc2cccc3ccccc23)C[C@@H](CO)O1`, the “activity change, negative = inhibition” value is -2.87% (inactive).

In the case of `C[C@@H]1CN([C@@H](C)CO)C(=O)Cc2cc(NC(=O)Nc3ccccc3)ccc2O[C@H]1CN(C)Cc1ccccc1`, the “activity change, negative = inhibition” value is -19.9% (inactive).

With `C[C@@H]1CN([C@H](C)CO)C(=O)c2cc(NC(=O)Cc3cn(C)c4ccccc34)ccc2O[C@@H]1CN(C)S(=O)(=O)c1ccc(F)cc1`, the “activity change, negative = inhibition” value is -15.5% (inactive).

For `c1ccc(Cn2nnc3c(Nc4ccc5c(c4)OCO5)nc(C4CC4)nc32)cc1`, the “activity change, negative = inhibition” value is 1.15% (inactive).

On to `CC(OC(=O)c1cccc(S(=O)(=O)N(C)C)c1)C(=O)NCC(=O)Nc1ccc(F)c(F)c1F` (centres undefined), for which the “activity change, negative = inhibition” value is 5.12% (inactive).

For `CCOC(=O)C1(CCOc2ccccc2)CCN(Cc2ccc(O)cc2)CC1`, the “activity change, negative = inhibition” value was -1.42% (inactive).

`CCOc1ccccc1CN1CCNC(=O)C1CC(=O)NCc1nccn1CC` (centres undefined): the “activity change, negative = inhibition” value was -1.91% (inactive).

As for `COc1cc(C(=O)N2CCN(C/C=C/c3ccccc3)CC2)cc(OC)c1OC`, the “activity change, negative = inhibition” value was 21.3% (inactive).

As to `CC1(c2ccc3ccccc3c2)NC(=O)N(CC(=O)Nc2cccc(S(=O)(=O)N3CCOCC3)c2)C1=O` (centres undefined), the “activity change, negative = inhibition” value was -3.1% (inactive).

As for `O=C1CCC(=O)N1c1nc2nc(-c3ccccc3)cc(-c3ccccc3)n2n1`, the “activity change, negative = inhibition” value was -3.29% (inactive).

Consider `CC[C@]12c3[nH]c4cc(-c5ccco5)ccc4c3CCN1C(=O)[C@@H](CC(=O)NCCCOC)C[C@@H]2C(=O)N1CCN(C(=O)C2CC2)CC1`, for which the activity change, negative = inhibition was 0.067% [at 2.1 µM] (inactive).

Take `O=C(Nc1nc2ccccc2s1)c1cccc(S(=O)(=O)N2CCc3ccccc32)c1`: the “activity change, negative = inhibition” value is -4.05% (inactive).

Take `Cc1ccc(C2=Nc3ccccc3SC(c3cccc([N+](=O)[O-])c3)C2)cc1` (centres undefined): the “activity change, negative = inhibition” value was 12.1% (inactive).

Turning to `C=CCn1c(SCC(=O)Nc2ccc(N(C)C)cc2)nnc1-c1cccc(C)c1`, the “activity change, negative = inhibition” value is 0.83% (inactive).
